Data published in PubChem BioAssay (EPA / NIEHS).
Results filed as inconclusive are left out. Activity calls are given as the source filed them. Rule for the calls, unless noted: active = hit-call score of the fitted dose curve at least 0.9, where 1 is the maximum; inconclusive = response in the unintended direction; inactive = score below 0.9.

Columns and labels:
[1] = ATG_TCF_b_cat_CIS: Attagene CIS-FACTORIAL HepG2 Assay for human T-Cell-Factor with beta-catenin (TCF/b-cat) (AID 2282965; active = hit-call score of the fitted dose curve at least 0.9, where 1 is the maximum; inactive = score below 0.9); settings: HepG2 TCF/beta-catenin cis-reporter transcription, actives raise or lower the signal
Procedure, shortened: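 HepG2, transient MRTU transfection, cis-element-driven reporters (endogenous TFs). 24 h compound exposure. Readout: reporter mRNA by RT-PCR + 6-FAM primer extension, HpaI digest, capillary electrophoresis. Gain/loss fit vs DMSO baseline.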

[2] = ATG_TAL_CIS: Attagene CIS-FACTORIAL HepG2 Assay for human TAL Basal Promoter (AID 2282966; active = hit-call score of the fitted dose curve at least 0.9, where 1 is the maximum; inactive = score below 0.9;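 note: background control endpoint measuring basal TAL promoter reporter mRNA not a specific factor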); settings: HepG2 Attagene cis-factorial TAL promoter reporter; actives raise or lower the signal
Procedure, shortened: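 RT-PCR plus capillary electrophoresis quantifies reporter mRNA induction in transiently transfected HepG2 cells after 24 h chemical treatment. DMSO serves as negative control and baseline for bidirectional fitting.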

[3] = ATG_TGFb_CIS: Attagene CIS-FACTORIAL HepG2 Assay for human Transforming Growth Factor (TGF) (AID 2282967; active = hit-call score of the fitted dose curve at least 0.9, where 1 is the maximum; inactive = score below 0.9); settings: HepG2 Attagene CIS TGFb reporter, mRNA transcription; actives raise or lower the signal
Procedure, shortened: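 HepG2 cells transiently transfected with cis-promoter-driven multiplexed reporter units; 24 h compound exposure. Reporter mRNA measured by RT-PCR, 6-FAM labeling, HpaI digestion and capillary electrophoresis; bidirectional fit versus DMSO baseline.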

[4] = ATG_VDRE_CIS: Attagene CIS-FACTORIAL HepG2 Assay for human Vitamin D Receptor Element (VDRE) (AID 2282968; active = hit-call score of the fitted dose curve at least 0.9, where 1 is the maximum; inactive = score below 0.9); settings: HepG2 VDRE cis-reporter transcription, actives raise or lower the signal
Procedure, shortened: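 Cell-based multiplexed reporter format in human liver HepG2 cells, 24 h post-dose. Fluorescence from capillary electrophoresis of reporter cDNA gives the signal, with DMSO as negative control and baseline.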

[5] = molecular target: Nuclear receptor subfamily 1 group I member 3 (Homo sapiens) (UniProt Q14994); assay: ATG_CAR_TRANS: Attagene TRANS-FACTORIAL HepG2 Assay for human Constitutive Androstane Receptor (CAR) (AID 2282969); settings: HepG2 Attagene TRANS-FACTORIAL CAR reporter;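 note: activators raise reporter mRNA above DMSO so AC50 marks induction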
Procedure, shortened: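 HepG2 cells transiently transfected with GAL4-UAS reporter units; TRANS format reads activity of exogenous chimeric NR-Gal4 protein. After 24 h dosing, reporter mRNA quantified by RT-PCR, 6-FAM labelling and capillary electrophoresis; gain of signal fitted against DMSO.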

[6] = molecular target: Estrogen receptor (Homo sapiens) (UniProt P03372); assay: ATG_ERa_TRANS: Attagene TRANS-FACTORIAL HepG2 Assay for human Estrogen Receptor alpha (ERa) (AID 2282970); settings: HepG2 Attagene TRANS ERa GAL4 reporter, mRNA
Procedure, shortened: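 Cells: HepG2, transiently transfected. Construct: GAL4-UAS reporter units regulated by exogenous NR-Gal4 chimeras. Time: 24 h. Detection: reporter mRNA by RT-PCR, capillary electrophoresis, fluorescence. Baseline: DMSO, upward fitting.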

[7] = molecular target: X-box-binding protein 1 (Homo sapiens) (UniProt P17861); assay: ATG_Xbp1_CIS: Attagene CIS-FACTORIAL HepG2 Assay for human X-box Binding Protein 1 (XBP1) (AID 2282972; active = hit-call score of the fitted dose curve at least 0.9, where 1 is the maximum; inactive = score below 0.9); settings: HepG2 XBP1 cis-element reporter, Attagene multiplex; actives raise or lower the signal
Procedure, shortened: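 Fluorescence-labelled cDNA fragments from reporter transcripts, separated by capillary electrophoresis, give the signal. Source: HepG2 cells transfected with promoter-driven reporter units, harvested 24 h post-dose. DMSO served as reference for bidirectional curve fitting.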

[8] = ATG_M_19_TRANS: Attagene TRANS-FACTORIAL HepG2 Assay for M19 Transcription Factor (Internal Marker) (AID 2282974); settings: HepG2 Attagene TRANS-FACTORIAL M19 internal marker reporter
Procedure, shortened: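 After transfection of HepG2 with GAL4-UAS-driven reporter constructs, cells are dosed for 24 h. Total RNA is reverse-transcribed, reporter sequences PCR-amplified and labelled, then HpaI-digested and sized by capillary electrophoresis.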

[9] = ATG_GAL4_TRANS: Attagene TRANS-FACTORIAL HepG2 Assay for GAL4 (Internal Marker) (AID 2282976); settings: HepG2 Attagene TRANS GAL4 internal marker reporter
Procedure, shortened: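 In transfected human HepG2 liver cells dosed 24 h, GAL4 reporter mRNA serves as a baseline marker. Detection by RT-PCR with fluorescent capillary electrophoresis, activity fitted upward relative to DMSO.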

[10] = molecular target: Glucocorticoid receptor (Homo sapiens) (UniProt P04150); assay: ATG_GR_TRANS: Attagene TRANS-FACTORIAL HepG2 Assay for human Glucocorticoid Receptor (GR) (AID 2282978); settings: HepG2 Attagene TRANS GR reporter, mRNA transcription;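 note: activators score as hits since higher reporter transcript over DMSO is fitted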
Procedure, shortened: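 Multiplexed TRANS reporter system, HepG2; 24 h exposure; RNA → oligo(dT) RT → reporter-specific PCR → 6-FAM primer extension → HpaI cut → CE fluorescence. Gain-of-signal vs DMSO.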

[11] = molecular target: Oxysterols receptor LXR-alpha (Homo sapiens) (UniProt Q13133); assay: ATG_LXRa_TRANS: Attagene TRANS-FACTORIAL HepG2 Assay for human Liver X Receptor alpha (LXRa) (AID 2282980); settings: HepG2 Attagene TRANS reporter, LXRa transactivation
Procedure, shortened: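 Chemical-induced reporter mRNA measured by RT-PCR with fluorescent labelling and capillary electrophoresis after 24 h dosing of transiently transfected HepG2 cells expressing exogenous NR-Gal4 chimeras; increases scored against DMSO baseline.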

[12] = molecular target: Hepatocyte nuclear factor 4-alpha (Homo sapiens) (UniProt P41235); assay: ATG_HNF4a_TRANS: Attagene TRANS-FACTORIAL HepG2 Assay for human Hepatocyte Nuclear Factor 4 alpha (HNF4a) (AID 2282982); settings: HepG2 HNF4a transactivation reporter, mRNA readout
Procedure, shortened: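 Gain-of-signal mRNA induction, relative to DMSO vehicle, was read after 24 h compound treatment of HepG2 cells bearing transfected GAL4-UAS reporters. Detection used RT-PCR, 6-FAM primer extension and capillary electrophoresis.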

[13] = ATG_M_06_TRANS: Attagene TRANS-FACTORIAL HepG2 Assay for M06 Transcription Factor (Internal Marker) (AID 2282983); settings: HepG2 Attagene TRANS M06 internal marker reporter
Procedure, shortened: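 Cells: HepG2, transient multi-reporter transfection. Exposure: 24 h. Detection: RT-PCR, 6-FAM labelling, HpaI digestion (2 h, 37 °C), capillary electrophoresis. Baseline: DMSO.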

[14] = ATG_M_32_TRANS: Attagene TRANS-FACTORIAL HepG2 Assay for M32 Transcription Factor (Internal Marker) (AID 2282984); settings: HepG2 Attagene TRANS M32 internal marker reporter;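 note: transcript level of a background control reporter unit measured by RT-PCR and capillary electrophoresis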
Procedure, shortened: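 Capillary electrophoresis of 6-FAM-labelled reporter fragments gives the signal; data fitted for gain over DMSO negative control. Source: HepG2 cells bearing transient multiple reporter transcription units, 24 h exposure.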

[15] = molecular target: Transcriptional activator Myb (Homo sapiens) (UniProt P10242); assay: ATG_Myb_CIS: Attagene CIS-FACTORIAL HepG2 Assay for human Myeloblastosis (Myb) Proto-Oncogene Transcription Factor (AID 2282986; active = hit-call score of the fitted dose curve at least 0.9, where 1 is the maximum; inactive = score below 0.9); settings: HepG2 Attagene CIS-FACTORIAL Myb reporter transcription; actives raise or lower the signal
Procedure, shortened: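 Endogenous transcription factor activity at a Myb-responsive cis element is reported in human liver HepG2 cells after 24 h chemical treatment. Reporter mRNA is detected by RT-PCR and capillary electrophoresis fluorescence, with DMSO as baseline.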

[16] = molecular target: Bile acid receptor (Homo sapiens) (UniProt Q96RI1); assay: ATG_FXR_TRANS: Attagene TRANS-FACTORIAL HepG2 Assay for Farnesoid X Receptor (FXR) (AID 2282979); settings: HepG2 Attagene TRANS FXR-GAL4 reporter transcription;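 note: hits raise reporter mRNA above DMSO so AC50 marks FXR activation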
Procedure, shortened: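 Reporter transcripts from transfected HepG2 cells were measured 24 h after dosing, using RT-PCR with capillary electrophoresis of 6-FAM-labelled fragments. The read-out reflects activity of exogenous FXR-Gal4 chimera on GAL4-UAS units, with induction relative to DMSO.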

[17] = molecular target: Oxysterols receptor LXR-beta (Homo sapiens) (UniProt P55055); assay: ATG_LXRb_TRANS: Attagene TRANS-FACTORIAL HepG2 Assay for human Liver X Receptor beta (LXRb) (AID 2282981); settings: HepG2 Attagene TRANS GAL4-LXRb reporter, mRNA
Procedure, shortened: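 Gain-of-signal mRNA reporter endpoint, DMSO as negative control. Transiently transfected HepG2 cells carrying the NR-Gal4 chimera and GAL4-UAS reporter units were treated 24 h; transcripts quantified by RT-PCR and capillary electrophoresis fluorescence.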

[18] = molecular target: Steroid hormone receptor ERR1 (Homo sapiens) (UniProt P11474); assay: ATG_ERRa_TRANS: Attagene TRANS-FACTORIAL HepG2 Assay for human Estrogen-Related Receptor alpha (ERRa) (AID 2282971); settings: HepG2 Attagene TRANS reporter, ERRa transactivation
Procedure, shortened: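 Reporter transcripts from ERRa-Gal4 chimera activity measured in transiently transfected human HepG2 cells 24 hours after dosing, using RT-PCR with 6-FAM primer extension, HpaI digestion and capillary electrophoresis; DMSO is baseline.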

[19] = molecular target: Nuclear receptor subfamily 4 group A member 2 (Homo sapiens) (UniProt P43354); assay: ATG_NURR1_TRANS: Attagene TRANS-FACTORIAL HepG2 Assay for human Nuclear Receptor Related Protein 1 (NURR1) (AID 2282985); settings: HepG2 Attagene TRANS reporter, mRNA readout
Procedure, shortened: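 HepG2 / transient MRTU transfection / 24 h compound exposure / RT-PCR + CE fluorescence of reporter mRNA / gain-of-signal vs DMSO.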

[20] = molecular target: Estrogen-related receptor gamma (Homo sapiens) (UniProt P62508); assay: ATG_ERRg_TRANS: Attagene TRANS-FACTORIAL HepG2 Assay for human Estrogen-Related Receptor gamma (ERRg) (AID 2282977); settings: HepG2 Attagene TRANS reporter, ERRg transactivation;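 note: hits increase reporter signal over DMSO so potencies reflect activators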
Procedure, shortened: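 HepG2 cells transiently transfected with multiplexed GAL4-UAS reporter units and chimeric NR-Gal4 constructs were exposed to test chemicals for 24 h. Reporter mRNA was measured by RT-PCR, 6-FAM primer extension, HpaI digestion and capillary electrophoresis; gain-of-signal versus DMSO.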

Measured: AC50

Sequence of Glucocorticoid receptor (Homo sapiens) (P04150 whole entry, looked up): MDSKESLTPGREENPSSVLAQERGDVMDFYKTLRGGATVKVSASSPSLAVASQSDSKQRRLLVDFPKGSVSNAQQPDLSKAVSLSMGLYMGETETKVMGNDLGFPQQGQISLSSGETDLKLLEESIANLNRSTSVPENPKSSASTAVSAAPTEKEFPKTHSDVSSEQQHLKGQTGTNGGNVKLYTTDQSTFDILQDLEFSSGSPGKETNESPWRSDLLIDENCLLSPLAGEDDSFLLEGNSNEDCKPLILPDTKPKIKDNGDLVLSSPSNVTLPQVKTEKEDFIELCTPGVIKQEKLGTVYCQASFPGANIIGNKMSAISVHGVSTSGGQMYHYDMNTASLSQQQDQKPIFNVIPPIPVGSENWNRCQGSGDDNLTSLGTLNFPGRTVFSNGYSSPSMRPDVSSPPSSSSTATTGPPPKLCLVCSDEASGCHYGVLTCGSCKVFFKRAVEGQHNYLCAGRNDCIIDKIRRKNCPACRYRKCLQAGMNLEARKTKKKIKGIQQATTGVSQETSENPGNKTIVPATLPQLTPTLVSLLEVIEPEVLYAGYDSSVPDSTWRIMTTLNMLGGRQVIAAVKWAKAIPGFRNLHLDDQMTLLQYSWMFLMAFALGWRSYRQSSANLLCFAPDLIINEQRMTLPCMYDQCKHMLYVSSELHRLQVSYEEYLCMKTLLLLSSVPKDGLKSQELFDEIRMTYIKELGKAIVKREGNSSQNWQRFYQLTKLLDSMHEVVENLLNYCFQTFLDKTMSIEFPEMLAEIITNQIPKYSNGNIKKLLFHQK
Sequence of Oxysterols receptor LXR-alpha (Homo sapiens) (Q13133 whole entry, looked up, the tested form may be a part): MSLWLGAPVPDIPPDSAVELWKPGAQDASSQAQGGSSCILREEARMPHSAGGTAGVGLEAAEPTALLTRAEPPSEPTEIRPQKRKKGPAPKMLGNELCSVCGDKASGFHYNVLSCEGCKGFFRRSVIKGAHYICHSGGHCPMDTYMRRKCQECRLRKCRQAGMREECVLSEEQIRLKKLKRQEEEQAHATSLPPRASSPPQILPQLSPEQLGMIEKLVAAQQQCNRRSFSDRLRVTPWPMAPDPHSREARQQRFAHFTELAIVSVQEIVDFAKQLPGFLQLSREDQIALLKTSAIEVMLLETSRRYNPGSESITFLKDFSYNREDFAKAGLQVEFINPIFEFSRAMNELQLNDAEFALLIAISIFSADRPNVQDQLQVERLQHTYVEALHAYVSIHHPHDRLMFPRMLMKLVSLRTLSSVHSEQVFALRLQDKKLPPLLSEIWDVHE
Sequence of Steroid hormone receptor ERR1 (Homo sapiens) (P11474 whole entry, looked up, the tested form may be a part): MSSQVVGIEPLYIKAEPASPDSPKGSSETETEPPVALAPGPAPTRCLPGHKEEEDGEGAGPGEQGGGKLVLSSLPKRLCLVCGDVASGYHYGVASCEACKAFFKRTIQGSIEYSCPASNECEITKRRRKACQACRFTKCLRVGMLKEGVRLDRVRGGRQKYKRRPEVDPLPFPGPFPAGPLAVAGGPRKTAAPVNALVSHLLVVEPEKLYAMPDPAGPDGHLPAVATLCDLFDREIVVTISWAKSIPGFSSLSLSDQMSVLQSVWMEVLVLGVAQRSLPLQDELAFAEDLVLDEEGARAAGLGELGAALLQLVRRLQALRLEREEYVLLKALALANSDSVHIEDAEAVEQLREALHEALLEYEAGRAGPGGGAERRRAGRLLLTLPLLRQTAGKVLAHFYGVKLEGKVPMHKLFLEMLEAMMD
Sequence of Transcriptional activator Myb (Homo sapiens) (P10242 whole entry, looked up): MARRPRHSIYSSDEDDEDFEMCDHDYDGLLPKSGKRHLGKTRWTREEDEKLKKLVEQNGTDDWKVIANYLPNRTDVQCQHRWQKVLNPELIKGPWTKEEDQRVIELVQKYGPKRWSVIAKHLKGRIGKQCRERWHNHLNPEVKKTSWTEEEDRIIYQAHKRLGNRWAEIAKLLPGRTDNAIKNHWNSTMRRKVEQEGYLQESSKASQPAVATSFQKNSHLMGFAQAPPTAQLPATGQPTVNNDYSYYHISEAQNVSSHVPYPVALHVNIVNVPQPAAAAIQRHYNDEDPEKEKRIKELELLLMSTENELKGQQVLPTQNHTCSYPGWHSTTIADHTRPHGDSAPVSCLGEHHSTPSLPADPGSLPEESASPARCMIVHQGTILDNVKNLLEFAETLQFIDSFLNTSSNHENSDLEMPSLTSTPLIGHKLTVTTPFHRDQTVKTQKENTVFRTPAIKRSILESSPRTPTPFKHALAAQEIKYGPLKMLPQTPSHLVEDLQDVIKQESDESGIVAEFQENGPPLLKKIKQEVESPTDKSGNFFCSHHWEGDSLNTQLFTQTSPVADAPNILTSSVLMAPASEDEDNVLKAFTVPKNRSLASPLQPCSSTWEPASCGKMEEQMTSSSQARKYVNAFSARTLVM
Sequence of Estrogen-related receptor gamma (Homo sapiens) (P62508 whole entry, looked up, the tested form may be a part): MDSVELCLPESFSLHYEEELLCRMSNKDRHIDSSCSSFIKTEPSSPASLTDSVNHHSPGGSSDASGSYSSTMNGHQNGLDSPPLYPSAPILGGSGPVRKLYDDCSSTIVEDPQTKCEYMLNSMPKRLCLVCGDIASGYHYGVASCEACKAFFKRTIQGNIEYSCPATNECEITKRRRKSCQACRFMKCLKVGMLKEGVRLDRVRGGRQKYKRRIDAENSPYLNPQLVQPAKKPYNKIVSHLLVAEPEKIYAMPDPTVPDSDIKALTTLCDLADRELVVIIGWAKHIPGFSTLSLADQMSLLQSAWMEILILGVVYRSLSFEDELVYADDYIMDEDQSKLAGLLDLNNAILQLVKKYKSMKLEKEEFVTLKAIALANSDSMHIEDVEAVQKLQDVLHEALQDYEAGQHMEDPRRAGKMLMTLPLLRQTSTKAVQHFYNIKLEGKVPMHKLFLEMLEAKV
Sequence of X-box-binding protein 1 (Homo sapiens) (P17861 whole entry, looked up, the tested form may be a part): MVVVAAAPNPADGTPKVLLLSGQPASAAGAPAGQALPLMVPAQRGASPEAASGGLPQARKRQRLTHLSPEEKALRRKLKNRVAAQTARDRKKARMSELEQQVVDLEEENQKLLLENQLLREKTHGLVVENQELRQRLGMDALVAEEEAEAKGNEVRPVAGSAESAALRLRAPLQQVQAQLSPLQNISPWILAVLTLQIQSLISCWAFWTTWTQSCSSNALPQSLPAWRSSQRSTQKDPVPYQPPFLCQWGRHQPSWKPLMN
Sequence of Nuclear receptor subfamily 1 group I member 3 (Homo sapiens) (Q14994 whole entry, looked up, the tested form may be a part): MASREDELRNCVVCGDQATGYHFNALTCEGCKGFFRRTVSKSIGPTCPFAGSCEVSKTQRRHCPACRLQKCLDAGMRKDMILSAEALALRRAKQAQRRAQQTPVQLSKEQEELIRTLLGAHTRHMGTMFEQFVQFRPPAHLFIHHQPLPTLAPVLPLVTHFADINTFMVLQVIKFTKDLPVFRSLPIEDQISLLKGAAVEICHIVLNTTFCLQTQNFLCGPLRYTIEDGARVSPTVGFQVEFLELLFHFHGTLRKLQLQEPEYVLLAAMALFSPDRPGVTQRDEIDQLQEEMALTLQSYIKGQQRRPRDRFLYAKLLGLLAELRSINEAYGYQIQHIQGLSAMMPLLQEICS
Sequence of Oxysterols receptor LXR-beta (Homo sapiens) (P55055 whole entry, looked up, the tested form may be a part): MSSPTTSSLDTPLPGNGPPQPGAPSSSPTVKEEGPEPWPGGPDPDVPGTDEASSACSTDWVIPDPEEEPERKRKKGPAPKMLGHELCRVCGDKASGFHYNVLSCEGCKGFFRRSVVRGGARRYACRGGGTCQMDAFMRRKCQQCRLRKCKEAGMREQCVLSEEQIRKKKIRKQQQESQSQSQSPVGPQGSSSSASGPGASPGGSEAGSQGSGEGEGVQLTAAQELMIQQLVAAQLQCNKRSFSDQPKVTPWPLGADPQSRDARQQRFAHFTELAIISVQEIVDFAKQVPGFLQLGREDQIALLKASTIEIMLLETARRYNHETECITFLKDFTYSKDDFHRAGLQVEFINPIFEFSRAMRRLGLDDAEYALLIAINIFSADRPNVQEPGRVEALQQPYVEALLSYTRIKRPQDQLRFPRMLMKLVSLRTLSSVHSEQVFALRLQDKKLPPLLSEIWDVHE
Sequence of Bile acid receptor (Homo sapiens) (Q96RI1 whole entry, looked up, the tested form may be a part): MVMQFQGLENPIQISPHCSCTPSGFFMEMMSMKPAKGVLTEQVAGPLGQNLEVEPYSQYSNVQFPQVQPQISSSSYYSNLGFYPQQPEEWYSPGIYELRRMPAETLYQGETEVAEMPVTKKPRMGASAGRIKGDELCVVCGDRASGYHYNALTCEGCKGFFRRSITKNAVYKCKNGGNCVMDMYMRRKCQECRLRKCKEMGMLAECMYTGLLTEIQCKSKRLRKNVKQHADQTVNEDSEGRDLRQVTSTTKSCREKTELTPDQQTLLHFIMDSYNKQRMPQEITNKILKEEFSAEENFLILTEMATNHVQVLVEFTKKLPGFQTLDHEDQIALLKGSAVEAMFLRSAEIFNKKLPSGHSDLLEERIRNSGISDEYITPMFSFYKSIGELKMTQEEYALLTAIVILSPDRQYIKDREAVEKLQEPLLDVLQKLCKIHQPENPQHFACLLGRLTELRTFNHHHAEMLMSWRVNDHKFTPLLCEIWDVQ
Sequence of Estrogen receptor (Homo sapiens) (P03372 whole entry, looked up, the tested form may be a part): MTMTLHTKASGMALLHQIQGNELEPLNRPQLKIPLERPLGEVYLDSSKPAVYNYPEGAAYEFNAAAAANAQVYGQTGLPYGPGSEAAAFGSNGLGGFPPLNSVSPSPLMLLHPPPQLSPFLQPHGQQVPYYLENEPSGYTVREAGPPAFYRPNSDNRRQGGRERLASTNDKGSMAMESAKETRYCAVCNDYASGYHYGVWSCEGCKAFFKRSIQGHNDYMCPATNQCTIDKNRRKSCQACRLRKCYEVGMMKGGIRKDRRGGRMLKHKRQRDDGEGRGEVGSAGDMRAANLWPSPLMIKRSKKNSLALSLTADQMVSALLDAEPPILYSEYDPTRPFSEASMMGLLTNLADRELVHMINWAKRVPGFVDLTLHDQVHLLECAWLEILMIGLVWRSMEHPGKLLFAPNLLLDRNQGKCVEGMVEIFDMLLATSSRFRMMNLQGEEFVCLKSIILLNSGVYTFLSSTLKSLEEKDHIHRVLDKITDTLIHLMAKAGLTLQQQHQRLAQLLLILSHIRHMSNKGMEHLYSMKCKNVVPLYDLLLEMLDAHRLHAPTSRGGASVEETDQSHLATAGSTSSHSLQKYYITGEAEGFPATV

O=C(OCCOCCOCCOC(=O)c1ccccc1)c1ccccc1
active: [6] 2000 nM
not listed: [16] | [17] | [18] | [19] | [20]
inactive: all other assays above

CO[Si](OC)(c1ccccc1)c1ccccc1
not listed: [11] | [13] | [17] | [18] | [19] | [20]
inactive: all other assays above

O=C(O)C(F)(F)C(F)(F)C(F)(F)C(F)(F)C(F)(F)C(F)(F)C(F)(F)C(F)(F)C(F)(F)C(F)(F)C(F)(F)C(F)(F)C(F)(F)F
not listed: [8] | [12] | [15] | [16] | [19] | [20]
inactive: all other assays above

NC(=O)C(F)(F)C(F)(F)C(F)(F)C(F)(F)F
not listed: [8] | [11] | [12] | [17] | [20]
inactive: all other assays above

FC(F)(F)C(F)(F)CNCC(F)(F)C(F)(F)F
not listed: [10] | [18] | [19]
inactive: all other assays above

Cc1cccc(N(C)C)c1
not listed: [8] | [11] | [16] | [17] | [19] | [20]
inactive: all other assays above

CC/C=C\CCOC(C)=O
not listed: [8] | [12]
inactive: all other assays above

FC(F)(I)C(F)(F)C(F)(F)C(F)(F)I
active: [6] 299 nM
not listed: [10] | [12] | [13] | [16] | [17] | [18] | [19]
inactive: all other assays above
